Results filed as inconclusive are left out. A call without a number means that no potency is given here. Activity calls are given as the source filed them. The call rests on the fitted dose curve; in most records, active means well fitted inhibition curve with a large enough effect; inconclusive means small, poorly fitted or top-dose-only effect; inactive means flat fitted curve, though single readings scatter.
Test: CHOP2 Reporter Counterscreen Assay for Inhibitors of Ubiquitin-specific Protease USP2a;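 further: activated enterokinase alone at 50 pM in a cell-free format rather than USP2a or CHOP2; nearly all actives have a fitted effect of over 55% in size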
Conditions: purified enterokinase, fluorogenic substrate, 485/531 nm; series mostly up to 38.3 µM
Outline: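 Cell-free counterscreen with pre-activated enterokinase alone (50 pM final) in 20mM Tris-HCl pH 8.0, 2mM CaCl2, 2mM beta-mercaptoethanol, 0.05% CHAPS; compound preincubation 30 min RT, reporter substrate 25nM final, fluorescence read after 10 min (Ex 485/Em 531).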
Potency means the concentration at half of the fitted maximal effect.

Which Potency does the source give for `CCNC(=S)N/N=C/c1cn(Cc2ccc(F)cc2)c2ccccc12` here?
Its Potency is “inactive”.

With `COc1ccc(NC(=O)CSc2ncccc2C(=O)OC(C)C)cc1OC` as the molecule, how does the Potency read?
Its Potency is “inactive”.

For `CCCOc1ccc(/C=C2\SC(=S)N(CC3CCCO3)C2=O)cc1` (stereo not given), which Potency is on record?
The Potency was “inactive”.

For `CC(=O)c1c(N2CCCC2)[nH]c(-c2ccccc2)nc1=S`, which Potency is on record?
The Potency was “inactive”.

For `Cn1c(C(=O)N2CCN(Cc3ccc4c(c3)OCO4)CC2)cc2sccc21`, which Potency is on record?
The Potency was “inactive”.

With `COC1=CCC2([N+](=O)[O-])CN(CCO)CC1([N+](=O)[O-])C2` (stereo not given) as the molecule, how does the Potency read?
Its Potency is “inactive”.

For `C[C@H](CO)N1C[C@H](C)[C@@H](CN(C)S(=O)(=O)c2cccs2)Oc2c(NC(=O)Nc3ccc4c(c3)OCO4)cccc2C1=O`, which Potency is on record?
The Potency was “inactive”.

Which Potency does the source give for `COCCCNC(=O)C1CCN(c2nc(C)cc(C)n2)CC1` here?
Its Potency is “inactive”.

Which Potency does the source give for `COc1ccccc1C(=O)n1nc(-c2cccnc2)nc1NCc1ccccc1` here?
The Potency was 1 µM (active).

With `O=C(O)CC(C(=O)O)N1C(=O)/C(=C/C=C/c2ccco2)SC1=S` (stereo not given) as the molecule, how does the Potency read?
Its Potency is 3.55 µM (active).

Which Potency does the source give for `CCc1ccccc1OCC(=O)Nc1ccc(N2CCCC2)cc1C` here?
Its Potency is 10 µM (active).

With `COc1cc2c(ccc3cc(OC)c(OC)c(O)c32)cc1O` as the molecule, how does the Potency read?
The Potency was 5.62 µM (active).

For `CC1CCCCC1NC(=O)CSCC(=O)O` (stereo not given), which Potency is on record?
The Potency was “inactive”.

With `NS(=O)(=O)c1cc(C(=O)NC2CCSc3ccccc32)ccc1Cl` (stereo not given) as the molecule, how does the Potency read?
Its Potency is 10 µM (active).

For `CC(C)n1nc(C(=O)Nc2ccccc2N2CCOCC2)c2ccccc2c1=O`, which Potency is on record?
The Potency was “inactive”.

Which Potency does the source give for `O=C(N/C(=C/c1cccnc1)C(=O)N1CCOCC1)c1ccco1` here?
Its Potency is “inactive”.

With `N#CNC(=Nc1cccc(F)c1)SCc1cccc(F)c1` as the molecule, how does the Potency read?
The Potency was “inactive”.

Which Potency does the source give for `COc1cc(C(c2c(C)[nH][nH]c2=O)c2c(C)[nH][nH]c2=O)ccc1OCc1ccc([N+](=O)[O-])cc1` here?
Its Potency is “inactive”.

Which Potency does the source give for `CCOC(=O)C1CCN(C(=O)COC(=O)c2c(C)c(CC)nc3ccccc23)CC1` here?
The Potency was “inactive”.

Which Potency does the source give for `CCOc1ccc2[nH]c(=O)c(CN(Cc3nnnn3Cc3ccco3)C3CCCCC3)cc2c1` here?
The Potency was “inactive”.

Which Potency does the source give for `O=C(Nc1nnc(SCC(=O)N2CCCC2)s1)C1CC(=O)N(c2ccc(F)cc2)C1` (stereo not given) here?
The Potency was 10 µM (active).

With `O=C(N/N=C/C=C/c1ccccc1)c1ccncc1` as the molecule, how does the Potency read?
Its Potency is “inactive”.

For `Fc1ccc(-c2nnn(Cc3nc4ccccc4s3)n2)cc1`, which Potency is on record?
Its Potency is “inactive”.

Which Potency does the source give for `COc1cc(C(=O)OCC(=O)Nc2c(F)c(F)c(F)c(F)c2F)cc(OC)c1OC` here?
Its Potency is “inactive”.

With `COc1ccc(CC(=O)c2ccccc2C(=O)O)cc1` as the molecule, how does the Potency read?
Its Potency is “inactive”.

Which Potency does the source give for `Cc1cc(C(=O)NCc2ccco2)on1` here?
The Potency was “inactive”.

Which Potency does the source give for `CSc1cccc(NC(=O)c2ccccc2N(C)S(C)(=O)=O)c1` here?
Its Potency is “inactive”.

With `CC(C)n1c(/C=C/[C@H](O)C[C@H](O)CC(=O)O)c(-c2ccc(F)cc2)c2ccccc21` as the molecule, how does the Potency read?
The Potency was “inactive”.

With `Cc1ccccc1OCCn1nc(C(=O)O)c2ccccc2c1=O` as the molecule, how does the Potency read?
The Potency was “inactive”.

Which Potency does the source give for `Cc1cccc(-c2nnc3n2N=C(c2ccc(Br)cc2)CS3)c1` here?
The Potency was “inactive”.

With `COC(=O)c1ccccc1NC(=O)CSc1nc(O)cc(=O)n1C1CCCC1` as the molecule, how does the Potency read?
The Potency was “inactive”.

With `CCOC(=O)c1c(C)c(C(=O)O)n(C)c1C` as the molecule, how does the Potency read?
Its Potency is “inactive”.

With `O=C(CSc1nnnn1-c1ccc(F)cc1)c1ccc(O)c(O)c1` as the molecule, how does the Potency read?
The Potency was 12.6 µM (active).

For `Cc1cc(-c2csc(NC(=O)c3ccc(=O)[nH]c3)n2)c(C)n1Cc1ccccc1`, which Potency is on record?
The Potency was “inactive”.

Which Potency does the source give for `Cc1cccc(N2CCN(C(=O)CCc3nc4ccccc4[nH]3)CC2C)c1` (stereo not given) here?
The Potency was “inactive”.

Which Potency does the source give for `Cc1ccc(C(=O)N/C(=C/c2ccco2)C(=O)Nc2cccc(C(=O)O)c2)cc1` here?
Its Potency is 10 µM (active).

Which Potency does the source give for `COc1cccc(N2C(=O)C3CCCN3C2c2ccc(N(C)C)cc2)c1` (stereo not given) here?
The Potency was “inactive”.

Which Potency does the source give for `O=C(/C=C1\NC2(CCCC2)Cc2ccccc21)C(=O)N/N=C/c1ccc(O)c(O)c1` here?
Its Potency is 4.47 µM (active).

For `O=C(NCCCN1CCCC1=O)c1cccc(N2CCCC2=O)c1`, which Potency is on record?
Its Potency is “inactive”.

With `CCc1cc2c(=O)c(-n3cnc4ccccc43)coc2cc1O` as the molecule, how does the Potency read?
The Potency was “inactive”.
